Most compounds without a hit are left out; they make up all but 7.3% or so of the library.
Tau fluor cs – counter-screen for tau fibril formation inhibitors | tau K18 P301L Alexa594 fluorescence, heparin fibrillization | Potency, µM (doses to about 57.7 µM), for inactives: top-dose activity change, negative = decrease | 280,000 compounds, 0.93% hits; further: nearly all actives have a fitted effect of over 55% in size
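Human K18 P301L tau (15 uM unlabeled plus 0.24 uM Alexa 594-labeled, final) in 100 mM sodium acetate pH 7 was mixed with compound and 20 uM heparin and incubated 6 hr at 37 C.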
RORgamma inh – blocks mouse ROR gamma transcriptional activity; Potency, µM (highest dose often 53.6 µM), for inactives: at the highest dose activity change, negative = inhibition, usual class: inhibitors; AID 2551; P51450; Drosophila S2 Gal4-RORgamma UAS-luciferase reporter, 20 h; 310,000 compounds, 5.4% hits; further: nearly all actives have a fitted effect of over 60% in size
Target sequence (P51450 whole entry, looked up, the tested form may be a part): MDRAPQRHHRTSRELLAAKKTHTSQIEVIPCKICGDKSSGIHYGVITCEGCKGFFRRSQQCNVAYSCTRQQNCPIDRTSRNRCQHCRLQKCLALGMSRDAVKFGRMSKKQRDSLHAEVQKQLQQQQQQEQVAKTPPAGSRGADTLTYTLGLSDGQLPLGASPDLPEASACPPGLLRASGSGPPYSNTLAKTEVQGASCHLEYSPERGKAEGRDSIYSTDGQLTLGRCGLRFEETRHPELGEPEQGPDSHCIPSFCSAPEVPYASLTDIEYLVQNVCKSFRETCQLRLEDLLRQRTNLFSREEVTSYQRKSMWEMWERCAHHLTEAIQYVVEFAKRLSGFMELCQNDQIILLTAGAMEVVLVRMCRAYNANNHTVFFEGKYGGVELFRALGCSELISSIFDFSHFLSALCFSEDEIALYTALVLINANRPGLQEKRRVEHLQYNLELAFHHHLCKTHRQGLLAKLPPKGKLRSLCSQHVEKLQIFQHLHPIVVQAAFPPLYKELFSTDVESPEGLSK
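Luciferase reporter read in Schneider cells carrying Gal4-RORγ (mouse) and UAS-Photinus luciferase; cells given compound 1 h before 700 uM copper sulfate induction, then incubated 20 h at ambient temperature.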
Tau FP inhib – inhibitors of human tau fibril formation; AID 1468; Potency, µM (series often up to 57.7 µM), for the others: at the top dose activity, negative = inhibition, actives largely listed as inhibitors; P10636; 280,000 compounds, 0.39% hits; K18 P301L tau heparin fibrillization, Alexa594 FP, 6 h; further: nearly all actives have a fitted effect of over 55% in size
Target sequence (P10636 561-689 P618L limits assumed): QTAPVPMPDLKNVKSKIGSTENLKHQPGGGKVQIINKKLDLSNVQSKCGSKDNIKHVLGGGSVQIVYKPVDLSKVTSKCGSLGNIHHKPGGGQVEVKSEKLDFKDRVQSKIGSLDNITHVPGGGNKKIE
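K18 P301L tau (15 uM unlabeled/0.24 uM Alexa 594-labeled, final) + compound + heparin 20 uM final; 100 mM NaOAc pH 7; 6 hr 37 C; ThT 30 uM final added, 1 hr RT; FP ex 555/em 632 nm.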
Tau fibril ThT – blocks human tau fibril formation measured by thioflavin T | recombinant tau K18 P301L (four-repeat tau fragment), heparin-induced fibrillization, ThT fluorescence | Potency, µM (titrated, usually from 57.4 µM), for inactives: at the top dose activity, negative = inhibition, usual class: inhibitors | 270,000 compounds, 2.1% hits | AID 1460; further: nearly all actives have a fitted effect of over 55% in size
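Heparin-induced fibrillization of the P301L-mutant K18 repeat-domain fragment of human tau was followed by ThT binding in quantitative high-throughput format.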
Gal4-VP16 FLuc – counter-screen for ROR gamma inhibitors: Gal4-VP16 reporter; Drosophila S2 Gal4-VP16 UAS-luciferase, luminescence, 20 h; AID 2546; Potency, µM (highest dose often 53.6 µM), inactives show at the top dose activity, negative = inhibition, actives largely listed as inhibitors; 310,000 compounds, 3.5% hits;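 further: Gal4-VP16 expression switched on by copper sulfate through the metallothionein promoter; nearly all actives have a fitted effect of over 50% in size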
The depositor's hits bear a star; ? = inconclusive; / = not tested or not shown; [ ] = remark or other dose. The call rests on the fitted dose curve; in most records, active means well fitted curve in the direction sought with a large enough effect; inconclusive means small, poorly fitted or top-dose-only effect, or another doubt; inactive means no such curve, though single readings can be large; an effect the other way counts as inactive or inconclusive. On the % scale 0 is the no-effect control and ±100 the full control effect; potency means the concentration at half of the fitted maximal effect.

SMILES | Tau fluor cs | RORgamma inh | Tau FP inhib | Tau fibril ThT | Gal4-VP16 FLuc
Cc1ccc(NC(=O)C(OC(=O)c2ccc(O)cc2)c2ccccc2)cc1Cl (configuration not stated) | ? | -26% | 28µM* | 12% | -8%
CCn1c(-c2cccc(S(=O)(=O)N3CCCC3)c2)n[nH]c1=S | 6% | ? | -12% | / | -1%
Cc1ccc(/C=N/NC(=O)c2nnn(-c3nonc3N)c2-c2ccc3c(c2)OCO3)s1 | / | 7.1µM* | / | / | 7.9µM*
CC(=O)SC1CC2=CC(=O)CC[C@@]2(C)C2CC[C@@]3(C)[C@@H](CC[C@@]34CCC(=O)O4)C12 (some centres not stated) | -10% | 4% | -3% | -6% | -2%
OC[C@@H]1[C@@H](c2ccc(Cl)cc2)C(c2cccc(Cl)c2)=NN1c1ccccc1 | 11µM*[quencher] | -5% | ? | ? | ?
COc1cc(NC(=O)c2ccc3c(c2)OCCO3)ccc1NC(=O)c1ccccc1Cl | / | -10% | / | / | -11%
COc1ccc(/C=C/c2nc3ccccc3c(=O)o2)cc1 | / | 4.5µM* | / | / | 7.9µM*
COc1ccc(CNC(=O)CSc2nnc(-c3ccc(NC(C)=O)cc3)n2C)cc1 | -1% | -41% | -6% | -4% | 7%
Cc1ccc(CN2C(=O)N(c3ccc(F)cc3)C(=O)C2CC(=O)Nc2ccc(Cl)cc2)cc1 (configuration not stated) | ? | / | ? | 7% | /
COc1cc(CCCN2C(=S)NC[C@@H]2CC2CCCCC2)cc(OC)c1OC | 4% | 4µM* | 5% | 3% | ?
COC(=O)CC(=O)CSc1nc2cc(C(=O)NC(C)C)ccc2c(=O)n1CCc1ccccc1 | -2% | / | -6% | 4% | /
Cc1cc(C)c2nc(-c3ccncc3)cc(C(=O)N3CCN(Cc4ccccc4Cl)CC3)c2c1 | / | -43% | / | / | ?
Fc1cccc(Cn2cc(C(=S)N3CCCCC3)c3ccccc32)c1 | -29% | 7.1µM* | -6% | -18% | 7.9µM*
O=C(Nc1ccc(N2CCOCC2)cc1)c1ccc2nc(-c3ccco3)c(-c3ccco3)nc2c1 | ? | -20% | -6% | 2.5µM* | -24%
COC(=O)c1cnn(-c2ccccc2)c1/C=N/NC(=S)Nc1ccc(Cl)cc1 | 7% | 0.45µM* | -8% | / | 2µM*
CCCCCC(=O)NNC(=S)NC(=O)c1cccc([N+](=O)[O-])c1 | -17% | 3.5µM* | -6% | -7% | 5µM*
COc1ccc(Oc2cn[nH]c2-c2ccc(O)cc2O)cc1 | ? | ? | ? | -11% | -6%
CC[C@@]1(O)C(=O)OCc2c1cc1n(c2=O)Cc2cc3c([N+](=O)[O-])cccc3nc2-1 | / | ? | / | / | 0.63µM*
O=C(CSc1nc2ccsc2c(=O)n1Cc1ccccc1Cl)NCc1ccc(Cl)cc1 | -3% | / | -11% | 14% | /
Cc1ccc(NC(=O)C(OC(=O)c2ccc(F)cc2)c2ccccc2)cc1Cl (configuration not stated) | ? | 42% | ? | -1% | -17%
Cc1ccc(NC(=O)CSc2ncc3c(n2)-c2ccccc2N(C)S3(=O)=O)c(Cl)c1 | ? | / | -14% | -15% | /
COc1cccc([C@@H]2Oc3ccc(OC)cc3C(=O)[C@H]2OC(=O)NCc2ccco2)c1 | -7% | -13% | -5% | -5% | -12%
COc1ccc(/C(C)=N/N2C(C)CCCC2C)c(OC)c1 (configuration not stated) | / | 13µM* | / | / | ?
CC1CCc2c(sc(NC(=O)C3c4ccccc4Oc4ccccc43)c2C(=O)OC(C)C)C1 (configuration not stated) | -4% | / | 3% | -1% | /
CC(C)n1c(=O)[nH][nH]c1=S | -26% | -1% | ? | 28µM* | 0%
SMILES | Tau fluor cs | RORgamma inh | Tau FP inhib | Tau fibril ThT | Gal4-VP16 FLuc
Cc1ccc([N+](=O)[O-])cc1N=Nc1c(C)[nH]n(C(N)=S)c1=O | / | 7.1µM* | / | / | 10µM*
O=C(NNC(=S)NC(=O)c1ccccc1[N+](=O)[O-])c1ccccc1Cl | 2% | -38% | -4% | ? | 23%
C/C(CC(=O)Nc1ccc(Cl)c(C(F)(F)F)c1)=N\NC(=O)c1cc2ccccc2cc1O | 16µM*[quencher] | ? | -5% | 13µM* | ?
O=C(O)c1cc2c(ccc3ccccc32)oc1=O | -2% | -32% | 1% | -11% | -3%
Cc1nn2c(N3CCN(C)CC3)c3c(nc2c1-c1ccccc1)CCCC3 | -21% | -10% | 9% | -15% | 3%
CCc1nc2ccccc2n1CCC(C)C | 1% | 10µM* | 4% | -5% | 13µM*
CCn1c2c(c(=O)n3ncc(C(=O)N4CCN(c5ccc(Cl)cc5)CC4)c13)CN(Cc1ccc(OC)cc1)CC2 | -5% | / | 4% | -16% | /
COC(=O)c1c(N)n(-c2ccc(N3CCOCC3)cc2)c2nc3ccccc3nc12 | ? | ? | ? | 10µM* | 9%
COc1cccc2sc(Nc3nnc(-c4ccccc4Cl)o3)nc12 | ? | 2µM* | ? | ? | 2.5µM*
O=C(NC1CCCC1)c1cnn(-c2ccc(F)cc2F)c1C1CCNCC1 | 1% | / | 1% | -2% | /
COc1ccc(/C=C/C(=O)NC(=S)NCCc2ccc(OC)c(OC)c2)cc1 | -5% | 2.8µM* | -2% | ? | ?
COc1ccccc1[C@H]1C(c2ccccc2)=NN(c2ccccc2)[C@@H]1CO | 32µM*[quencher] | 44% | 15%[81.3 µM] | ? | ?
O=C1/C(=C\c2cccs2)N=C(c2cccs2)N1Nc1ccccc1 | ? | 1% | -18% | 10µM* | 2%
CC(C)N(Cc1ccccc1)C(=S)NC(=O)C1(C)CC1(Cl)Cl (configuration not stated) | 2% | 0.56µM* | 4% | 11% | 2.5µM*
CCCc1c(C(=O)N/N=C/c2ccncc2)nnn1-c1nonc1N | / | 24% | / | / | -4%
O=C(Nc1nnc(C2CC2)o1)c1ccc(S(=O)(=O)N2CCCCC2)cc1 | / | 0.89µM* | / | / | 0.56µM*
Cc1cc(Nc2ncc(Cl)cc2Cl)n[nH]1 | -8% | 11µM* | 5% | -6% | -13%
Cn1cc(C(=O)N2CCN(c3cccc(C(F)(F)F)c3)CC2)c2c3ccccc3n(C)c2c1=O | -23% | / | -2% | ? | /
COc1ccc(-c2cc3c(=O)n(CC(=O)Nc4cc(C)ccc4C)ccn3n2)cc1 | -4% | / | -9% | -9% | /
COc1cc(OC)c(C2Nc3ccccc3-c3nnc(SCc4ccccc4)nc3O2)cc1OC (configuration not stated) | -17% | / | -4% | ? | /
CCc1ccc(NC(=S)NC(=O)CC(C)C)cc1 | -4% | 1.1µM* | 4% | -2% | 1µM*
O=c1/c(=C\c2cccnc2)sc2nc3ccccc3n12 | 7% | 34% | 5% | ? | 22%
COc1ccc(OC)c(Nc2nc(-c3sc(N)nc3C)cs2)c1 | 14µM*[quencher] | -35% | -9% | 11µM* | 13%
Cc1cccc(NC(=S)NCCc2ccc(S(N)(=O)=O)cc2)c1C | -10% | -10% | -6% | -4% | 2%
COc1cccc(CN(C)C(=O)Nc2cccc(C(F)(F)F)c2)c1OC | -21% | ? | -1% | -6% | -16%
COCCn1c(SCC(=O)Nc2ncc(C)s2)nc2sc3c(c2c1=O)CCC3 | -7% | -69% | 0% | ? | 10µM*
Cc1ccccc1NC(=S)N(Cc1ccccn1)Cc1ccccc1Cl | -17% | 6.3µM* | -11% | -6% | ?
Cc1cc(C)nc(SCC(=O)Nc2ncccn2)n1 | 8% | -11% | 2% | 4% | -13%

Source: PubChem BioAssay
